ST2 IL33 inh: inhibitors of human ST2 (IL1RL1) binding to IL-33, primary screen, biochemical, AlphaLISA; hit rate 2.3% among 78,000; inhibition, % for hits at 17 µM; Interleukin-1 receptor-like 1 (Homo sapiens), Q01638; AlphaLISA ST2-Fc/biotin-IL-33 interaction, 1 h; in the data active = inhibition above about 30%
Target sequence (Q01638 whole entry, looked up): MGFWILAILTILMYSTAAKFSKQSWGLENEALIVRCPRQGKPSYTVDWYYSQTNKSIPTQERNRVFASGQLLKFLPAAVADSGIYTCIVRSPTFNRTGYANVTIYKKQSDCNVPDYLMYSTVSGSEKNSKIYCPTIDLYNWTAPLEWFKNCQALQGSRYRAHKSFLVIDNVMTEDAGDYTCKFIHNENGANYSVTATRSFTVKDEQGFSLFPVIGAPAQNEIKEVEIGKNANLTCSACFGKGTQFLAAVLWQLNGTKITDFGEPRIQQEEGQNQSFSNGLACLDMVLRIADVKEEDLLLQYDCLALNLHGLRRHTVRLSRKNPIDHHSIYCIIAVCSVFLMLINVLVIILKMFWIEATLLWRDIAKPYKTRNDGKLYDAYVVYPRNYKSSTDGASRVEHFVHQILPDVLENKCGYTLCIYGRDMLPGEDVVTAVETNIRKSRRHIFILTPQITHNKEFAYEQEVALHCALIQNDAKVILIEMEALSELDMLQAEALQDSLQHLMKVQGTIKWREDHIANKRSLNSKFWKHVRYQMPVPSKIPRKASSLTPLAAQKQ
* = called active by the depositor; i = inactive; ! = a repeat was not active. Only a selection was taken, and hits are over-represented in it overall.

SMILES	ST2 IL33 inh
Nc1ccc2c(c1)OC1(CCCCC1)O2	37%*
O=C1NC(=Nc2ccccc2)c2c1cccc2[N+](=O)[O-]	i
O=C(CN1C(=O)C(=O)c2ccccc21)Nc1ccc(Br)cc1	i
O=C(Nc1ccc2n(c1=O)C[C@H]1C[C@@H]2CN(C(=O)c2ccc3ccccc3c2)C1)c1ccc(F)cc1	i
O=C(CCC1CCN(C2CCSC2)CC1)Nc1ccccc1Cl (stereo not given)	i
CCOc1ccccc1Nc1sc(C(=O)c2ccccc2)c(N)c1C#N	i
O=C(Cn1nc(-c2ccccc2)ccc1=O)NCCCN1CCC(Cc2ccccc2)CC1	53%*
COc1ccc(/C=C\C(=O)Nc2cc(C)c3c(=O)oc4ccccc4c3n2)cc1OC	i
CCC1CCCCN1CCCNC(=O)c1cc2cc3ccc(OC)cc3nc2o1 (stereo not given)	i
Cc1ccccc1CN1CCC(CN(CC2CCCO2)C(=O)c2ocnc2C)CC1 (stereo not given)	i
COc1ccc(N2C(=O)S/C(=C\c3ccc(O)cc3)C2=O)cc1	i
O=[N+]([O-])c1cc(CN2CCOCC2)c(O)c2ncccc12	i
COC(=O)c1nc2n(n1)C(c1ccc(Br)cc1)C(C(=O)OC1CCCCC1)=C(C)N2 (stereo not given)	i
CC(C)N(C(=O)c1cnc2n(c1=O)CCS2)C(C)C	i
COc1cc(OC)c(OC)cc1CN1CCN(Cc2cc(OC)c(OC)cc2[N+](=O)[O-])CC1	i
CC(C)CNC(=O)NCCc1nc2cccnc2n1Cc1ccccc1	i
NC(=O)c1cc(-c2ccccc2)sc1NC(=O)c1ccc(OC(F)F)cc1	i
Cc1ccc(-n2c(SC(C)C)nc3c(c2=O)SCC3)cc1	36%*!
Cc1cc(I)ccc1NC(=O)c1ccccc1[N+](=O)[O-]	i
COc1ccc(N2CN=c3s/c(=C\c4cccc([N+](=O)[O-])c4)c(=O)n3C2)cc1	33%*
CC1CC(C)CN(S(=O)(=O)c2ccc(C(=O)Nc3nc(-c4cccs4)cs3)cc2)C1 (stereo not given)	i
CC1CCC(N2CCN(S(=O)(=O)c3ccc(Cl)cc3)CC2)CC1 (stereo not given)	i
CCCSc1nc2nc3c(cc2c(=O)n1-c1ccc(OC)cc1)COC(C)(C)C3	44%*
CCCCCCCCCCCCCc1cc(=O)c2ccccc2n1C	i
CC(=O)Nc1ccc(CN2C[C@H](O)C[C@H]2c2nc(CS(=O)(=O)c3ccc(F)cc3)no2)cc1	74%*
SMILES	ST2 IL33 inh
CC(C)CN(CC(C)C)S(=O)(=O)c1cccs1	i
c1ccc(N2COc3ccc4ccccc4c3C2)cc1	i
c1ccc(-c2nnc3ccc4nnc(-c5ccccc5)n4n23)cc1	i
O=C(c1ccc2nc[nH]c2c1)N1CCC(Cc2ccccc2Cl)(C(=O)O)CC1	i
COc1ccccc1/C=C1\N=C(c2cc([N+](=O)[O-])cc([N+](=O)[O-])c2)OC1=O	i
O=C(Cc1ccccc1[N+](=O)[O-])N1CCN(c2ccccn2)CC1	i
Cc1nc(C2CC2)ncc1C(=O)N1CCC(Cc2cccc(C(=O)O)c2)CC1	i
COc1cc([N+](=O)[O-])ccc1-c1ccc(/C=C2\C(=O)ON=C2c2ccccc2)o1	34%*
O=C(c1cccc2c1NC(c1ccc(Cl)cc1Cl)C1CC=CC21)N1CCCC1 (stereo not given)	i
CC(=O)Nc1cccc(Oc2nc(-c3ccccc3F)nc3ccccc23)c1	i
CC(O)c1nc2ccccc2n1CCCOc1ccccc1 (stereo not given)	i
COCCC(=O)Nc1ccccc1C(=O)NCc1cccc(C)c1	i
N#Cc1c(-n2ncnc2-c2ccc3c(c2)OCO3)sc2c1CCCCC2	35%*!
CSc1cccc(NC(=O)CNS(=O)(=O)c2cccs2)c1	i
COc1cc(CN2CCN(c3ccccc3OC)CC2)c([N+](=O)[O-])cc1OC	i
Oc1cccc2ccc(/C=C/c3cc4c(cc3Br)OCO4)nc12	32%*
COc1ccc(CN2CCCN(CC(=O)Nc3ccc(F)cc3F)S2(=O)=O)cc1	i
O=C1c2cccc([N+](=O)[O-])c2C(=O)N1C1C(=O)N(c2ccc(Cl)cc2)C1c1ccc(F)cc1 (stereo not given)	41%*
CC(=O)c1ccc(N2CN=c3s/c(=C\c4cccc([N+](=O)[O-])c4)c(=O)n3C2)cc1	i
Cc1ccc(Nc2nc(-c3ccc([N+](=O)[O-])cc3)cs2)cc1C	33%*
Cc1ccccc1C(NC(=O)Cc1nc2ccccc2[nH]1)c1ccncc1 (stereo not given)	i
O=C1OC(c2ccc(Br)cc2)=N/C1=C\C=C\c1ccccc1	i
COc1ccc2oc(=O)c(NC(=O)/C=C/c3ccccc3)cc2c1	i
O=C(Nc1ccc(F)c(F)c1)c1cc2c(=O)n3ccccc3nc2s1	i
Cc1nc2ccccc2c(=O)[nH]1	i
Cc1ccc(S(=O)(=O)Nc2ccc(NC(=O)c3ccc(F)cc3)cc2)cc1	i
